Source: PubChem BioAssay (Tox21)
Where “and” joins values, the source holds several entries; their conditions need not be identical. Identical values can stand only once. Results filed as inconclusive are left out. The source holds several records for some structures; these can differ, active in one and inactive in another. Calls of active or inactive are those of the source. Unless noted, calls come from the whole dose curve; as a rule, active = well fitted curve in the direction sought with a large enough effect in the repeat runs; inconclusive = weak or mixed curves; inactive = no such curve, though single readings can be large; an effect the other way counts as inactive or inconclusive.

Assays:
[1] = target: Thyrotropin receptor (Homo sapiens) (UniProt P16473); assay: qHTS assay to identify small molecule antagonists of the thyroid stimulating hormone receptor (TSHR) signaling pathway (AID 1259385; calls by dose curve; note: nearly all actives have a fitted effect of over 20% in size)
How it was run: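 TSHR-HEK293 cells (800/well) plated 18 h, then compounds with Ro20-1724 and TSH at 1.5 ng/mL final, 30 min at room temperature. cAMP quantified by HTRF (cAMP-d2/anti-cAMP-cryptate, 1 h); 15 concentrations in triplicate.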

[2] = target: Progesterone receptor (Homo sapiens) (UniProt P06401); assay: qHTS assay to identify small molecule agonists of the progesterone receptor (PR) signaling pathway (AID 1346784; calls by dose curve; note: nearly all actives have a fitted effect of over 30% in size; note: potency is the fitted concentration of half-maximal effect)
How it was run: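 PR-UAS-bla HEK 293T cells (beta-lactamase reporter under UAS) in 2% charcoal-stripped FBS, dosed with 23 nL compound after 6 hr, incubated 16hr at 37C. LiveBLAzer B/G FRET substrate added, fluorescence read after 2 hours.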

[3] = qHTS assay to identify small molecule agonists of the progesterone receptor (PR) signaling pathway - cell viability counter screen (AID 1346799; calls by dose curve; note: nearly all actives have a fitted effect of over 45% in size; note: potency is the fitted concentration of half-maximal effect)
How it was run: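 Counter screen in the PR-UAS-bla HEK293T wells (2% charcoal-stripped FBS, 16 h compound exposure at 37 C) after the bla read. CellTiter-Glo added, 30 min at room temperature, luminescence read as cell viability.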

[4] = qHTS assay to identify small molecule antagonists of the TGF-beta/Smad signaling pathway - cell viability counter screen (AID 1346824); note: nearly all actives have a fitted effect of over 50% in size
How it was run: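 SBE-bla HEK 293T cells, incubated overnight, then compound plus 0.25 ng/mL TGF-beta1 (stock added) for 5 hr at 37 C. Viability was read in the same wells by CellTiter-Glo luminescence after 30 min at room temperature.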

[5] = qHTS assay to identify small molecule agonists of the TGF-beta/Smad signaling pathway - cell viability counter screen (AID 1346829); note: top concentration of the series differs between compounds; nearly all actives have a fitted effect of over 45% in size
How it was run: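 CellTiter-Glo luminescence readout; SBE-bla HEK 293T cells, overnight plating, compound 5 hr at 37 C/5% CO2, then bla substrate 2 hr RT, then CellTiter-Glo 30 min RT.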

[6] = qHTS assay to identify small molecule agonists of the TGF-beta/Smad signaling pathway (AID 1346859; active = well fitted activation curve with a large enough effect in the signal ratio in the repeat runs, not every such curve was filed as active; the % refers to the signal ratio; note: series mostly up to about 77 µM)
How it was run: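 SBE-bla HEK293T cells plated overnight, then compound exposure for 5 h at 37 C. Beta-lactamase reporter read with LiveBLAzer B/G FRET substrate after 2 h at room temperature, fluorescence at 405 nm excitation, 460/530 nm emission.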

[7] = target: Thyrotropin-releasing hormone receptor (Homo sapiens) (UniProt P34981); assay: qHTS assay to identify small molecule antagonists of the thyrotropin-releasing hormone receptor (TRHR) signaling pathway (AID 1346877; active = well fitted inhibition curve with a large enough effect in the repeat runs, not every such curve was filed as active; note: series mostly up to about 51 µM)
How it was run: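 Human TRHR in HEK293 cells; inhibition of the intracellular calcium rise triggered by 1 nM TRH was followed by fluorescence over 3 min. Compounds were run at 15 concentrations, three replicates each.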

[8] = target: Thyrotropin-releasing hormone receptor (Homo sapiens) (UniProt P34981); assay: qHTS assay to identify small molecule agonists of the thyrotropin-releasing hormone receptor (TRHR) signaling pathway (AID 1346891; calls by dose curve; note: series mostly up to about 58 µM)
How it was run: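 HEK293 cells expressing TRHR plated 18 h at 37 C/5% CO2, calcium dye-loaded 2 h at 37 C, then compound added (agonist mode); kinetic calcium fluorescence read 3 min at 1 s intervals; 15 concentrations in triplicate.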

[9] = Human pregnane X receptor (PXR) small molecule agonists, qHTS cell viability counter screen (AID 1346977); note: nearly all actives have a fitted effect of over 50% in size; note: potency is the fitted concentration of half-maximal effect
How it was run: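 PXR-Luc HepG2 cells (2,000/well, 5% charcoal-stripped FBS) preincubated 5 hr, then exposed to compounds 24 hr at 37 C. Viability read in the same wells by CellTiter-Fluor fluorescence, reagent added at 23 hr, 1 hr incubation.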

[10] = Caspase-3/7 induction in HepG2 cells by small molecules, qHTS assay (AID 1346978); note: nearly all actives have a fitted effect of over 15% in size
How it was run: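 Wild-type HepG2 cells, 2,000/well, settled 5 hr at 37 C and 5% CO2, then compound-treated for 17 hr; caspase-3/7 activity read by luminescent Caspase-Glo 3/7 after 30 min at room temperature.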

[11] = Caspase-3/7 induction in CHO-K1 cells by small molecules, qHTS cell viability counter screen (AID 1346979); note: nearly all actives have a fitted effect of over 35% in size; note: potency is the fitted concentration of half-maximal effect
How it was run: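 Wild-type CHO-K1 cells (1,500/well) treated with compound after 5 h plating; after 16 h at 37C, viability read as CellTiter-Fluor fluorescence following 1 h reagent incubation, in the same wells as the caspase read.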

[12] = target: Nuclear receptor subfamily 1 group I member 2 (Homo sapiens) (UniProt O75469); assay: Human pregnane X receptor (PXR) small molecule agonists, qHTS assay (AID 1346982); note: nearly all actives have a fitted effect of over 35% in size; note: potency is the fitted concentration of half-maximal effect
How it was run: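 After plating in 5% charcoal-stripped FBS and a 5 hr rest, PXR-Luc HepG2 cells received compounds in DMSO. Following 24 hr at 37 C, ONE-Glo was added and light output read.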

[13] = qHTS assay to identify small molecule antagonists of the progesterone receptor (PR) signaling pathway - cell viability counter screen (AID 1346798); note: nearly all actives have a fitted effect of over 50% in size; note: potency is the fitted concentration of half-maximal effect
How it was run: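 PR-UAS-bla HEK293T cells, 3,000/well in 2% charcoal-stripped FBS medium, dosed with compounds plus R5020 agonist and incubated 16 h at 37C. Viability then measured in the same wells by CellTiter-Glo luminescence after 30 min at RT.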

[14] = Caspase-3/7 induction in CHO-K1 cells by small molecules, qHTS assay (AID 1346980); note: nearly all actives have a fitted effect of over 15% in size
How it was run: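 Wild-type CHO-K1 cells exposed to compounds for 17hr at 37 C, 5% CO2. Caspase-3/7 activity then measured by Caspase-Glo 3/7 luminescence after 30min at room temperature.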

[15] = Caspase-3/7 induction in HepG2 cells by small molecules, qHTS cell viability counter screen (AID 1346981); note: series mostly up to about 92 µM; nearly all actives have a fitted effect of over 30% in size
How it was run: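 The parent HepG2 line is plated at 2,000 cells per well and rested 5 hr before compound pinning from DMSO stocks. Following a 16-hr treatment at 37 C, a fluorogenic live-cell substrate (CellTiter-Fluor) reports viability after 1 hr.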

[16] = qHTS assay to identify small molecule agonists of the estrogen receptor alpha (ER-alpha) signaling pathway in the presence of an antagonist - cell viability counter screen (AID 1259386);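 note: series mostly up to about 92 µM; cells exposed to compounds for 22 h at 37 °C before the viability read; nearly all actives have a fitted effect of over 30% in size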
How it was run: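 Steps: 5-day stripped-FBS culture; seed and incubate 24hr; add ICI-182,780 (10.0nM final); pin 15-point compound titration; incubate 22hr at 37C; add CellTiter-Fluor at 21hr; read fluorescence.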

[17] = target: Progesterone receptor (Homo sapiens) (UniProt P06401); assay: qHTS assay to identify small molecule antagonists of the progesterone receptor (PR) signaling pathway (AID 1346795; active = well fitted inhibition curve with a large enough effect in the signal ratio in the repeat runs, not every such curve was filed as active; the % refers to the signal ratio)
How it was run: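 PR-UAS-bla HEK293T cells with beta-lactamase reporter under UAS control, in 2% charcoal-stripped FBS, treated with compounds plus 1 nM promegestone (R5020, final) for 16 hr at 37C. Read-out: FRET beta-lactamase substrate fluorescence after 2 hr at room temperature.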

[18] = target: Nuclear receptor subfamily 1 group I member 2 (Rattus norvegicus) (UniProt Q9R1A7); assay: Rat pregnane X receptor (rPXR) activation by small molecules, qHTS assay (AID 1346983); conditions: rPXR luciferase reporter cells, One-Glo luminescence, 24 h; max activation: stronger effect = higher value; note: nearly all actives have a fitted effect of over 20% in size
How it was run: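 Cell-based rPXR activation assay: rPXR cells, 2,000 per well, rested 5hr at 37 C, then exposed to compounds in DMSO for 24 hr at 37 C. Luciferase activity read by One-Glo luminescence after 30 min at room temperature.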

[19] = target: Nuclear receptor subfamily 1 group I member 2 (Homo sapiens) (UniProt O75469); assay: CYP3A4 induction through human pregnane X receptor (PXR) by small molecules, qHTS assay (AID 1346984); note: nearly all actives have a fitted effect of over 40% in size
How it was run: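 Human PXR activation is tracked via CYP3A4 promoter-luciferase in DPX-2 (HepG2) cells. Compounds treat cells for 24hr at 37C, and luminescence is read after One-Glo.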

[20] = target: Nuclear receptor subfamily 1 group I member 2 (Homo sapiens) (UniProt O75469); assay: Human pregnane X receptor (PXR) activation by small molecules, qHTS assay (AID 1346985); note: nearly all actives have a fitted effect of over 40% in size
How it was run: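 DPX-2 cells (HepG2 co-transfected with a PXR response element and a CYP3A4-promoter luciferase construct) were seeded at 2,000 per well, rested 5 hr at 37C, then exposed to DMSO-dissolved compounds for 24 hr. Activation was read as luciferase luminescence.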
% is set by controls: 0 for no effect and ±100 for the full control effect.

Chain of Nuclear receptor subfamily 1 group I member 2 (Homo sapiens) (O75469 whole entry, looked up): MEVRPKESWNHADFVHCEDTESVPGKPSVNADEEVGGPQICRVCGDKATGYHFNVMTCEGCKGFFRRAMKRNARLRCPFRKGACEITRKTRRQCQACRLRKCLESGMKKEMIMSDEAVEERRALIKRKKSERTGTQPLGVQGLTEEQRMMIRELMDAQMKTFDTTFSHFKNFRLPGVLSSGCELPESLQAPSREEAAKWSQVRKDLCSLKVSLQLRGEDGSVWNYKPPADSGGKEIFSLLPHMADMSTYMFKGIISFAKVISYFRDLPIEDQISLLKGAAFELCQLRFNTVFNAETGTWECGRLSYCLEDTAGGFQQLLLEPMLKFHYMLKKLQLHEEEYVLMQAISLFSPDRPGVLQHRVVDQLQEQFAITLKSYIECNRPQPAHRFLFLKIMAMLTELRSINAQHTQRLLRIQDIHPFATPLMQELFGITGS
Chain of Progesterone receptor (Homo sapiens) (P06401 whole entry, looked up): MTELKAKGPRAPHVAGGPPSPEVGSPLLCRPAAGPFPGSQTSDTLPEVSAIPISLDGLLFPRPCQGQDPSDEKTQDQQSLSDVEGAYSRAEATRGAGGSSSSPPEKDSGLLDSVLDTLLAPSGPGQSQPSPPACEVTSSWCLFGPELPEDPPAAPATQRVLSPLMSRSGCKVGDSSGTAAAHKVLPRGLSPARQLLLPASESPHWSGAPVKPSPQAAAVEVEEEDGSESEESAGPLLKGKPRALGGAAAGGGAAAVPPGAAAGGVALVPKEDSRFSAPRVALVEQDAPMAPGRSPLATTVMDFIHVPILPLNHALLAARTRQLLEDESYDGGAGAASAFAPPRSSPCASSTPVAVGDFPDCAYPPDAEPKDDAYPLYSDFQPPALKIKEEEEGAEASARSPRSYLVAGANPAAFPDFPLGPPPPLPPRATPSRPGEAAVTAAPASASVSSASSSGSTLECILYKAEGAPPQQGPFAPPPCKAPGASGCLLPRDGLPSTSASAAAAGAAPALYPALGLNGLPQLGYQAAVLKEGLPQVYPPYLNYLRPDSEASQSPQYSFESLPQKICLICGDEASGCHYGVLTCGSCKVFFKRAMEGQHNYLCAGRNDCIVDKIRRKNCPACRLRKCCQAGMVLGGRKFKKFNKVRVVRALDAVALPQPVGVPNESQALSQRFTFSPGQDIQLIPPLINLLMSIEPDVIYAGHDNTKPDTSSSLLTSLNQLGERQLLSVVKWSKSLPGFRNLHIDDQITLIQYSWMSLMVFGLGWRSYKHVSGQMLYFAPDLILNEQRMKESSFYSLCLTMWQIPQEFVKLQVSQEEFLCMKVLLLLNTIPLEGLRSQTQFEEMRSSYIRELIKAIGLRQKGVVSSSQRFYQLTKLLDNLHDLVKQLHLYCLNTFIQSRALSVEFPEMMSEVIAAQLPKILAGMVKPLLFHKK
Chain of Thyrotropin receptor (Homo sapiens) (P16473 whole entry, looked up): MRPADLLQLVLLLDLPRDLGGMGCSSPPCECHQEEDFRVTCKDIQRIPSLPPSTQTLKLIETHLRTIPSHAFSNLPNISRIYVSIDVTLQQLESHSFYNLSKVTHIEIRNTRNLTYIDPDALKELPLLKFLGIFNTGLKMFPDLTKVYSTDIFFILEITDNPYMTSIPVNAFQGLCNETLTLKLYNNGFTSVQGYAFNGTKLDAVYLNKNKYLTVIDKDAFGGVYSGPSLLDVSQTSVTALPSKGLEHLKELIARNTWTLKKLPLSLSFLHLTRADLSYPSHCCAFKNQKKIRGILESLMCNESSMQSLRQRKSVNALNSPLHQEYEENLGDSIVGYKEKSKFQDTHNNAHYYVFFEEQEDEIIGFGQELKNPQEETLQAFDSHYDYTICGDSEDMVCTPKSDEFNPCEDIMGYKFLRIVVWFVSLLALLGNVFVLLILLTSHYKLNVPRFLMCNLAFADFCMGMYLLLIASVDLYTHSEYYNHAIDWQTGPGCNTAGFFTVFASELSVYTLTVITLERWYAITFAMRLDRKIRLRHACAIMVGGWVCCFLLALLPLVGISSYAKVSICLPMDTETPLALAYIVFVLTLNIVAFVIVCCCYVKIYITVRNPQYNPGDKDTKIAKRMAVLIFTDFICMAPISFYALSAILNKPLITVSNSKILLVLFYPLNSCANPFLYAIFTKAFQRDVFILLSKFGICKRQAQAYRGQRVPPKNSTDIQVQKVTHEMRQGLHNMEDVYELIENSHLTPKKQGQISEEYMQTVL
Chain of Thyrotropin-releasing hormone receptor (Homo sapiens) (P34981 whole entry, looked up): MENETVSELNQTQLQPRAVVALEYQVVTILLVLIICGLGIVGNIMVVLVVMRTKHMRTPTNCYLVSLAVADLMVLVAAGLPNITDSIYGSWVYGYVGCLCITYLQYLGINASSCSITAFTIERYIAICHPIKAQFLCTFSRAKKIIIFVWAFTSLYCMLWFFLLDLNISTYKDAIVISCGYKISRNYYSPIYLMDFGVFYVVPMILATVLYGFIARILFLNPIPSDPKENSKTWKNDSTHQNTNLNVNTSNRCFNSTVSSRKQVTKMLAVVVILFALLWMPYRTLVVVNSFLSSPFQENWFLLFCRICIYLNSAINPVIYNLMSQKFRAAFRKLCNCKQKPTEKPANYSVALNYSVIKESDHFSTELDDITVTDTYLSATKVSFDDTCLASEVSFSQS
Chain of Nuclear receptor subfamily 1 group I member 2 (Rattus norvegicus) (Q9R1A7 whole entry, looked up): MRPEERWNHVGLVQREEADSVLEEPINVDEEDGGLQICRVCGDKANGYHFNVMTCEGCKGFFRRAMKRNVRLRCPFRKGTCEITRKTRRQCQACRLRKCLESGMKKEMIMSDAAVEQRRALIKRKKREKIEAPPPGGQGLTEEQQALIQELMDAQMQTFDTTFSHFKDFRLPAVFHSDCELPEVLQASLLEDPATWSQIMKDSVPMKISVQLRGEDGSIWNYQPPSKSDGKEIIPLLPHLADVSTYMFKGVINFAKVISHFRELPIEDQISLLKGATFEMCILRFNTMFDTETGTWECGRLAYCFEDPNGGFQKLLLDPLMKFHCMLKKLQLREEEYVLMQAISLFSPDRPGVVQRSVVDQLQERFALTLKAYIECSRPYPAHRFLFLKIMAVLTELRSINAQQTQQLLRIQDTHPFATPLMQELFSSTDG

CCCC(=O)Cl
inactive: Potency [1] | Potency [2] | Potency [3] | Potency [4] | Potency [5] | outcome [6] | Potency [7] | Potency [8] | Potency [9] | Potency [10] | Potency [11] | Potency [12]

BrCCCCBr
inactive: Potency [1] | Potency [13] | Potency [3] | Potency [5] | outcome [6] | Potency [7] | Potency [8] | Potency [9] | Potency [10] | Potency [11] | Potency [14] | Potency [15] | Potency [12]

CC(Cl)C(C)Cl (configuration not stated)
inactive: Potency [16] | Potency [2] | Potency [17] | Potency [13] | Potency [3] | Potency [4] | Potency [5] | outcome [6] | Potency [7] | Potency [8] | Potency [9] | Potency [10] | Potency [11] | Potency [15] | Potency [12]

O=C(NCc1cccnc1)Nc1ccc([N+](=O)[O-])cc1
active: Potency [13] 24.3 µM | Potency [3] 43.3 µM
inactive: Potency [1] | Potency [7] | Potency [8] | Potency [9] | Potency [11] | Potency [14] | Potency [15] | Potency [12]

CCCCN(N=O)C(=N)N[N+](=O)[O-]
inactive: Potency [16] | Potency [2] | Potency [17] | Potency [13] | Potency [3] | Potency [4] | Potency [5] | outcome [6] | Potency [7] | Potency [8] | Potency [10] | Potency [14] | Potency [12]
active: Potency [11] 62.4 µM

CS/C(C)=N/OC(=O)N(C)SN(C)C(=O)O/N=C(\C)SC
inactive: Potency [16] | Potency [2] | Potency [17] | Potency [13] | Potency [3] | Potency [4] | Potency [5] | outcome [6] | Potency [8] | Potency [14] | Potency [15]

COP(=S)(Oc1cc(Cl)c(Br)cc1Cl)c1ccccc1 (configuration not stated)
active: Potency [12] 24.3 µM
inactive: Potency [1] | Potency [13] | Potency [4] | Potency [5] | outcome [6] | Potency [7] | Potency [8] | Potency [9] | Potency [15]

[O-][Cl+]O
inactive: Potency [16] | Potency [2] | Potency [17] | Potency [13] | Potency [3] | Potency [4] | Potency [5] | outcome [6] | Potency [7] | Potency [8] | Potency [10] | Potency [15] | Potency [12]

CCn1cc[n+](C)c1
inactive and 54.5 µM (active): Potency [9]
inactive and 48.6 µM (active): Potency [12]
inactive and 15.3 µM (active): Potency [2]
inactive: Potency [16] | Potency [17] | Potency [13] | Potency [3] | Potency [4] | Potency [5] | outcome [6] | Potency [10] | Potency [11] | Potency [14] | Potency [15]

[CH3][Sn]([CH3])([Cl])[Cl]
inactive: Potency [2] | Potency [17] | Potency [13] | Potency [3] | Potency [4] | Potency [5] | outcome [6] | Potency [7] | Potency [8] | Potency [9] | Potency [10] | Potency [14] | Potency [15] | Potency [12]
active: Potency [11] 31.1 µM and 54.5 µM

CN1C(=O)C(O)N=C(c2ccccc2)c2cc(Cl)ccc21 (configuration not stated)
inactive: Potency [16] | Potency [17] | Potency [13] | Potency [4] | Potency [5] | outcome [6] | Potency [9] | Potency [10] | Potency [11] | Potency [14] | max activation [18] -0.547%
active: Potency [12] 28.3 µM

CN(C)c1ccc(N(C)C)cc1
inactive: Potency [2] | Potency [17] | Potency [13] | Potency [4] | Potency [5] | outcome [6] | Potency [10] | Potency [14] | Potency [15]

CCCCCCCCCC(=O)O[C@H]1CC[C@H]2[C@@H]3CCC4=CC(=O)CC[C@@H]4[C@H]3CC[C@]12C
inactive: Potency [13] | Potency [3] | Potency [4] | Potency [5] | outcome [6] | Potency [7] | Potency [8] | Potency [9] | Potency [10] | Potency [11] | Potency [14] | Potency [15] | max activation [18] -0.997% | Potency [19] | Potency [20]

BrCC(Br)C1CCC(Br)C(Br)C1 (configuration not stated)
inactive: Potency [16] | Potency [2] | Potency [13] | Potency [3] | Potency [5] | outcome [6] | Potency [7] | Potency [8] | Potency [9] | Potency [10] | Potency [11] | Potency [14] | Potency [15]
active: Potency [12] 48.3 µM
